Test results from the supplement of paper PMC6411743.
± gives the standard deviation of the averaged measurements. About 6,200 targets were measured; listed, in parts, are those with the largest changes and a random draw of the rest.

How the values were obtained:
Experiment in all cases: NP40-soluble protein abundance relative to vehicle (solubility fold change) (ratio); higher = more soluble protein in presence of AMP-PNP
UniProt Q58A45|Q58A45-3 = target: T1, UniProt Q58A45|Q58A45-3
T1 sequence (whole entry): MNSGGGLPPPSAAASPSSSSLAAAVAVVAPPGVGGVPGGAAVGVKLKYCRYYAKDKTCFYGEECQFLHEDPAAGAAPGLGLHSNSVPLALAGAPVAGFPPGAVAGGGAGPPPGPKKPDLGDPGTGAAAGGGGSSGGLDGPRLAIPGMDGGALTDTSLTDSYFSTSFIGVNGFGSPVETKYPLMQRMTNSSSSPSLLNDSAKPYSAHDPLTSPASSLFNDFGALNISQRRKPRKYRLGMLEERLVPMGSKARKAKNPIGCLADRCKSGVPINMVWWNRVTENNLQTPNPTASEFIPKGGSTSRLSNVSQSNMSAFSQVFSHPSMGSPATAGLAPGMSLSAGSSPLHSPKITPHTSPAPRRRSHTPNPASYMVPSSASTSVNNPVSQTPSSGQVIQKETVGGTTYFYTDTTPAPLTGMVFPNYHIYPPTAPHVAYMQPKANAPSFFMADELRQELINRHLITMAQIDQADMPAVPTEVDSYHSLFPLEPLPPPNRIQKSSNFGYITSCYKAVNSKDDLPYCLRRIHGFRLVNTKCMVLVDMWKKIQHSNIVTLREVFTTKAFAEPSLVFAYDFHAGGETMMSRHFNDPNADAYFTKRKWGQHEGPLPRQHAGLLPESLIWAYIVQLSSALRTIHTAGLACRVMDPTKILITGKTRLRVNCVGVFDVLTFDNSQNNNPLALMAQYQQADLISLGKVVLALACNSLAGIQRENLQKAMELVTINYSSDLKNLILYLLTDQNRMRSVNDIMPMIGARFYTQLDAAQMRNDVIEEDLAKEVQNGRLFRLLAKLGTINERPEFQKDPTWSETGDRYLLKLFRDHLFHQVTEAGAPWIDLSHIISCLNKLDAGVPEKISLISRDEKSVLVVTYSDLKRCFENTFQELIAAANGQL
Method in brief: (§1)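 Data come from three independent experiments in which Dounce-homogenised Jurkat crude lysate was treated at eight concentrations from 0.1 to 10 mM. Treatment ran 10 min at room temperature and then 3 min at 37 °C, after which 0.8% NP40 and benzonase were added for 60 min at 4 °C before ultracentrifugation. The supernatant underwent TMT labelling and LC-MS/MS, and vsn-normalised intensities were expressed as fold change against the detergent-processed vehicle in each replicate.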

UniProt Q5SGD2|Q5SGD2-3 = target: T2, UniProt Q5SGD2|Q5SGD2-3
T2 sequence (whole entry): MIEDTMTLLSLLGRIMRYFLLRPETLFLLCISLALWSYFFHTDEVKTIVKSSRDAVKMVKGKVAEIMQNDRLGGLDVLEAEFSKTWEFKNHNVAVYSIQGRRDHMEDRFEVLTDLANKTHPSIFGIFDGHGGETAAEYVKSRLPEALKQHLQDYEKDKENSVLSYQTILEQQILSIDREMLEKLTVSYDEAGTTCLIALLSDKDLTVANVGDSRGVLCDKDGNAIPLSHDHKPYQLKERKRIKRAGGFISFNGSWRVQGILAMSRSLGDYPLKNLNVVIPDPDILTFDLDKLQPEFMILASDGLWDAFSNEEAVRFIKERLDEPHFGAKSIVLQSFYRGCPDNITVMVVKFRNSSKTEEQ
Method in brief: as §1

[1] = target: T3, UniProt Q6PJT7-2|Q6PJT7-3|Q6PJT7-5|Q6PJT7-9|Q6PJT7
T3 sequence (whole entry): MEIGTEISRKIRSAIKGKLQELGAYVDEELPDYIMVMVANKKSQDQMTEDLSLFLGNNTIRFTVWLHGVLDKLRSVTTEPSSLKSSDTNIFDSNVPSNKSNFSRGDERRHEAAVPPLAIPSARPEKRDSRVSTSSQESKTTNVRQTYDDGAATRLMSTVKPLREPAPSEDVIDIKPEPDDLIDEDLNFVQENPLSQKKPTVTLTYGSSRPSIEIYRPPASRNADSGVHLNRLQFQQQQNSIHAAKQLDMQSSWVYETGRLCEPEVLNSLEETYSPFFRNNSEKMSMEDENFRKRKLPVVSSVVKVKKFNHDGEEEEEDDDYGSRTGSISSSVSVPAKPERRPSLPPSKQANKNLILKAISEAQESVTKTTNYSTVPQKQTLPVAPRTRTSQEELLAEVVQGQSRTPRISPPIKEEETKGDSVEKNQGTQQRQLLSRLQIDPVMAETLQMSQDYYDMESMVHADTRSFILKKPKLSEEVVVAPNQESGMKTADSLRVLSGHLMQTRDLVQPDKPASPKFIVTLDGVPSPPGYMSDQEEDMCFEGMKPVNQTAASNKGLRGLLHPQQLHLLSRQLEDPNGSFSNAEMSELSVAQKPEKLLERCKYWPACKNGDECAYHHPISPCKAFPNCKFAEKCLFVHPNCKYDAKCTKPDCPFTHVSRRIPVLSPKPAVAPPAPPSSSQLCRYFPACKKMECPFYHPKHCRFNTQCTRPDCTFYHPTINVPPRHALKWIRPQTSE
Method in brief: as §1

UniProt Q8N0Z3 = target: T4, UniProt Q8N0Z3
T4 sequence (whole entry): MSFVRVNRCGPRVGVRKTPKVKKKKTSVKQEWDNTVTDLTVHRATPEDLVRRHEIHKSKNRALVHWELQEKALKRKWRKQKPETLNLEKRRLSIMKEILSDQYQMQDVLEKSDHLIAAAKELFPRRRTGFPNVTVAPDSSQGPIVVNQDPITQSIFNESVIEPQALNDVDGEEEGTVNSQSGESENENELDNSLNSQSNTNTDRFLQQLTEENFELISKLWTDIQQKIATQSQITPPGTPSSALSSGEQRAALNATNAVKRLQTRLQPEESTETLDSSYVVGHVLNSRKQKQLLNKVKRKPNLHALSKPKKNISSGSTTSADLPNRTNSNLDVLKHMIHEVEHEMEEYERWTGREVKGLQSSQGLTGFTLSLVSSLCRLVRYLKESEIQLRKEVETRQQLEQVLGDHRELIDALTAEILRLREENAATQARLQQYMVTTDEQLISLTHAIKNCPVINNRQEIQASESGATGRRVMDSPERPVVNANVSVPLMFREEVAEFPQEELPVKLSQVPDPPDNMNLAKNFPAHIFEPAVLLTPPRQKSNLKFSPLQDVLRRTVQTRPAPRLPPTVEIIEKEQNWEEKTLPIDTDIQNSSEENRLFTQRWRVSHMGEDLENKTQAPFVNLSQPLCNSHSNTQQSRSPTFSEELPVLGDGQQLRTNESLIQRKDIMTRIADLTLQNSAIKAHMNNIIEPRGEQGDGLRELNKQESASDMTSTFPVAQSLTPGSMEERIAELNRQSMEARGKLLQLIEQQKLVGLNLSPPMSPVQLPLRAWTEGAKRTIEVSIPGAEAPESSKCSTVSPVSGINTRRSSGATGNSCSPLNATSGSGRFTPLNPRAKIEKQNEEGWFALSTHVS
Method in brief: as §1

[2] = target: T5, UniProt Q92581-2|Q92581-3|Q92581
T5 sequence (whole entry): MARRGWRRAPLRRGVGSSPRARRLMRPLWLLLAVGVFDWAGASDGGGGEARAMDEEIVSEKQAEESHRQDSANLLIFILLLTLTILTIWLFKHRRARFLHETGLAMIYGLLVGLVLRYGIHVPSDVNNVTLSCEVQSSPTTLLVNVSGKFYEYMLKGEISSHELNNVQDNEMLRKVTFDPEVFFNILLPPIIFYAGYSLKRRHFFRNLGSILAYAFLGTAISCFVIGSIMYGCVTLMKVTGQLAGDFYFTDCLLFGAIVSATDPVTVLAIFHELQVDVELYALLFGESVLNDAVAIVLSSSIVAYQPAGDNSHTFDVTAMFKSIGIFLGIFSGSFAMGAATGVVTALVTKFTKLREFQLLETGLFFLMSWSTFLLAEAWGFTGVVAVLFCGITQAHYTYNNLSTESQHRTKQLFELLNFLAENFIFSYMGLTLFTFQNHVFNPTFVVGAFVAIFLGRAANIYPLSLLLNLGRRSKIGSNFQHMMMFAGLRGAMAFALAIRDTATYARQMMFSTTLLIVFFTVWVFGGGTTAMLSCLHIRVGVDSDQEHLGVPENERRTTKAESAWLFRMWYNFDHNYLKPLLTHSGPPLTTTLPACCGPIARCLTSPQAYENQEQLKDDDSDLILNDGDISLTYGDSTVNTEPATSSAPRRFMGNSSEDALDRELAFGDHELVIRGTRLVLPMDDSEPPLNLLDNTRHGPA
Method in brief: as §1

`Nc1ncnc2c1ncn2[C@@H]1O[C@H](COP(=O)(O)OP(=O)(O)NP(=O)(O)O)[C@@H](O)[C@H]1O` [adenylyl imidodiphosphate] showed an NP40-soluble protein abundance (UniProt Q58A45|Q58A45-3; concentration: 1mM) of 1.032 ± 0.0089, an NP40-soluble protein abundance (UniProt Q58A45|Q58A45-3; concentration: 2mM) of 1.02 ± 0.024 and an NP40-soluble protein abundance (UniProt Q58A45|Q58A45-3; concentration: 4mM) of 1.02 ± 0.03. The NP40-soluble protein abundance (UniProt Q58A45|Q58A45-3; concentration: 6mM) was 0.999 ± 0.026, the NP40-soluble protein abundance (UniProt Q58A45|Q58A45-3; concentration: 8mM) was 1.03 ± 0.022 and the NP40-soluble protein abundance (UniProt Q58A45|Q58A45-3; concentration: 10mM) was 1.01 ± 0.022. It also gave an NP40-soluble protein abundance (UniProt Q5SGD2|Q5SGD2-3; concentration: 1mM) of 1.02 ± 0.029, an NP40-soluble protein abundance (UniProt Q5SGD2|Q5SGD2-3; concentration: 2mM) of 1.03 ± 0.049 and an NP40-soluble protein abundance (UniProt Q5SGD2|Q5SGD2-3; concentration: 4mM) of 1 ± 0.019. The NP40-soluble protein abundance (UniProt Q5SGD2|Q5SGD2-3; concentration: 6mM) was 1 ± 0.016, the NP40-soluble protein abundance (UniProt Q5SGD2|Q5SGD2-3; concentration: 8mM) was 1.02 ± 0.06 and the NP40-soluble protein abundance (UniProt Q5SGD2|Q5SGD2-3; concentration: 10mM) was 1.006 ± 0.0075. It also gave an NP40-soluble protein abundance ([1]; concentration: 1mM) of 1.04 ± 0.018, an NP40-soluble protein abundance ([1]; concentration: 2mM) of 1.17 ± 0.082 and an NP40-soluble protein abundance ([1]; concentration: 4mM) of 1.2 ± 0.061. The NP40-soluble protein abundance ([1]; concentration: 6mM) was 1.28 ± 0.14, the NP40-soluble protein abundance ([1]; concentration: 8mM) was 1.29 ± 0.15 and the NP40-soluble protein abundance ([1]; concentration: 10mM) was 1.33 ± 0.13. For the same molecule, the NP40-soluble protein abundance (UniProt Q8N0Z3; concentration: 1mM) was 0.943 ± 0.051, the NP40-soluble protein abundance (UniProt Q8N0Z3; concentration: 2mM) was 0.976 ± 0.024 and the NP40-soluble protein abundance (UniProt Q8N0Z3; concentration: 4mM) was 0.959 ± 0.03. For the same molecule, the NP40-soluble protein abundance (UniProt Q8N0Z3; concentration: 6mM) was 0.955 ± 0.027, the NP40-soluble protein abundance (UniProt Q8N0Z3; concentration: 8mM) was 0.957 ± 0.026 and the NP40-soluble protein abundance (UniProt Q8N0Z3; concentration: 10mM) was 0.964 ± 0.02. For the same molecule, the NP40-soluble protein abundance ([2]; concentration: 1mM) was 0.999 ± 0.012, the NP40-soluble protein abundance ([2]; concentration: 2mM) was 0.9876 ± 0.0034 and the NP40-soluble protein abundance ([2]; concentration: 4mM) was 0.957 ± 0.028. It also gave an NP40-soluble protein abundance ([2]; concentration: 6mM) of 0.9812 ± 0.0025, an NP40-soluble protein abundance ([2]; concentration: 8mM) of 0.979 ± 0.025 and an NP40-soluble protein abundance ([2]; concentration: 10mM) of 0.96 ± 0.026.
